Compound activity as filed in PubChem.
Rows were chosen to be rich in hits. Some 15% of all compounds tested hit in one or more screens of this group.
HCV inh: HCV inhibition | Potency, µM (series often up to 41.8 µM), without a hit: at the top dose activity change, negative = inhibition, hits mostly inhibitors | Huh7.5.1 HCVcc-Cre infection, luciferase reporter, 44 h | 3.4% of 340,000 active; further: potency means the concentration at half of the fitted maximal effect; on the % scale 0 is the no-effect control and ±100 the full control effect
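Infectious HCVcc-Cre (~0.5 moi) was added to cells just after compound, with cells seeded 4 h earlier at 1,000 per well. Luciferase activity after 44 h culture reported infection; substrate was incubated 15 min at room temperature before reading.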
Pf growth 48h: P. falciparum growth inhibition at 48 hours (one generation); P. falciparum luciferase growth in erythrocytes, 48 h; Potency, µM (series often up to 28.7 µM), for inactives: at the top dose activity change, negative = inhibition, usual class: inhibitors; 5.9% of 310,000 active; further: potency means the concentration at half of the fitted maximal effect; on the % scale 0 is the no-effect control and ±100 the full control effect
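Read-out is firefly luciferase luminescence from an integrated reporter in P. falciparum, so falling signal marks reduced parasite growth. Infected erythrocytes were at 2% hematocrit and 0.1% parasitemia (final) in Albumax-supplemented RPMI 1640.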
Pf growth 96h: P. falciparum growth inhibition at 96 hour, primary screen for plastid delayed-death inhibitors; AID 504834; 6.9% of 320,000 active; Potency, µM (top dose mostly 28.7 µM), for the others: at the highest dose activity change, negative = inhibition, usual class: inhibitors; P. falciparum luciferase reporter growth, 96 h; further: potency means the concentration at half of the fitted maximal effect; on the % scale 0 is the no-effect control and ±100 the full control effect
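P. falciparum expressing integrated firefly luciferase grown in erythrocytes (2% hematocrit, 0.05% parasitemia final) with compounds for 96 hours at 37 C, 5% CO2. Growth inhibition read as loss of luminescence after adding luciferase detection reagent.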
HCMV inh: inhibitors of human cytomegalovirus. HFF cells, HCMV-luciferase reporter, 72 h; active compounds read low. activity change, negative = inhibition, % at 57.5 µM. 4.5% of 410,000 active. AID 1259415; in the data active means activity change below about -60%; inconclusive means no clear call, values can overlap the other calls; inactive means above about -39%; further: on the % scale 0 is the no-effect control and ±100 the full control effect
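Steps: HFFs plated, 16 h 37C; compounds added; HCMV-luciferase added to MOI 1 PFU/cell; 72 h 37C; OneGlo reagent, 5 min room temperature; luminescence read, normalized to controls.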
SARS PLpro yeast: blocks SARS-CoV papain-like protease in a yeast assay. S. cerevisiae expressing SARS-CoV PLpro, growth rescue. Potency, µM (top dose mostly 32.9 µM), inactives show at the highest dose activity, positive = growth rescue, hits mostly activators. 0.19% of 330,000 active; calls by dose curve; further: potency means the concentration at half of the fitted maximal effect; 0% is about no effect; nearly all actives have a fitted effect of over 55% in size
Sm TGR block: S. mansoni TGR enzyme inhibition | purified TGR, DTNB reduction, TNB absorbance 405 nm | Potency, µM (highest dose often 114 µM), inactives show top-dose activity change, negative = inhibition, hits mostly inhibitors | 3% of 360,000 active; further: potency means the concentration at half of the fitted maximal effect; on the % scale 0 is the no-effect control and ±100 the full control effect; nearly all actives have a fitted effect of over 60% in size
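TGR 20 nM + NADPH 100 uM (dispensed conc.), cpd preinc 15 min RT; start with NADPH (500 uM addition) then DTNB (15 mM addition). Kinetic TNB absorbance, 405 nm filter. Four-parameter Hill fit across titration.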
* hit, by the source's call; i = inactive; ? = inconclusive; · = no result shown; [ ] = dose if it differs, or a comment. Unless noted, the call rests on the fitted dose curve; in most records, active means well fitted curve in the direction sought with a large enough effect; inconclusive means small, poorly fitted or top-dose-only effect, or another doubt; inactive means no such curve, though single readings can be large; an effect the other way counts as inactive or inconclusive.

SMILES	HCV inh	Pf growth 48h	Pf growth 96h	HCMV inh	SARS PLpro yeast	Sm TGR block
CC(=O)Nc1ccc(NC(=O)c2ccc(-c3ccc([N+](=O)[O-])cc3)o2)cc1	-6%	-5%	12%	15	3%	-14%
C[C@H]1CN([C@@H](C)CO)C(=O)CCCn2cc(nn2)CO[C@@H]1CN(C)C(=O)Nc1cccc(F)c1	·	·	·	-3	·	·
Cc1ccc(O)c(-c2cc(C(=O)NCc3ccc4c(c3)OCO4)[nH]n2)c1	-6%	-2%	0%	-11	-5%	0%
O=C(N/N=C/c1ccc2c(c1)OCO2)c1cc(-c2ccccc2Cl)nc2ccccc12	34%	?	10µM*	17	10%	5%
COCCCNC(=S)N1CCN(c2nc(-c3ccc(Cl)cc3)cs2)CC1	·	·	·	-92*	·	·
S=C(N/N=C1\CCc2ccccc21)NC1CCCCC1	8.9µM*	?	-50%	-25	-4%	-25%
CN(C)CCCC(=O)c1ccc2c(c1)OCO2	10%	13%	·	?	7%	-30%
CCC(C)[C@H]1CNC(=S)N1CCC12CC3CC(CC(C3)C1)C2 (stereo partly specified)	15%	?	?	-79*	0%	3%
Cc1ccc(C)c(N2CCN(C(=O)CN3C(=O)COc4ccc(S(=O)(=O)N5CCCC5)cc43)CC2)c1	·	·	·	-8	·	-11%
COc1ccc(Nc2nc(N3CCCC3)nc(N3CCCC3)n2)c(OC)c1	10µM*	·	38%	-92*	-4%[6.58 µM]	-23%
CN(C)CCN=Cc1c(O)n(Cc2ccc3c(c2)OCO3)c(=O)c2ccccc12	-11%	92%	15%	-6	0%	1%
Cn1cnnc1SC1c2cccc3cccc(c23)C1NS(=O)(=O)c1ccccc1 (stereo unspecified)	12%	-10%	7%	16	-8%	0%
CCOC(=O)C1=C(N)N(c2ccccc2)C2=C(C(=O)CCC2)C1c1cccnc1 (stereo unspecified)	9%	-20%	5.2µM*	?	4%	3%
O=C(COC(=O)c1ccccc1C(=O)c1ccc(Cl)cc1)NCCc1ccccc1	-12%	4%	?	-76*	-12%	-5%
N#Cc1ccccc1NC(=O)COc1ccccc1C(=O)Nc1ccccc1	-3%	·	·	82	-5%	·
COc1ccccc1C1NC(=O)c2n[nH]c(-c3cccs3)c21 (stereo unspecified)	·	·	·	5	·	-3%
CC(=O)Oc1ccc(C(=O)Nc2cccc(C(=O)c3ccc(C)c(C)c3)c2)cc1	?	12µM*	77%	-7	1%	11%
Cc1nc2ccc(N=NN(C)C)cc2[nH]1	5%	27%	28%	-11	0%	20µM*
CCOc1ccc(C(C)=O)cc1CC(C(N)=O)C(N)=O	18%	·	-55%	0	9%	-20%
O=C(Nc1ccc(C(=O)N2CCOCC2)cc1)c1cc(-c2cccnc2)nc2ccc(Br)cc12	?	?	40%	-107*	-1%	14%
Cc1csc(CN(C)C(=O)CC2C(=O)NCCN2Cc2ccc(-c3ccccc3)cc2)n1 (stereo unspecified)	6%	19%	13%	-29	0%	11%
COc1ccc(-c2n(Cc3ccccc3)c3ccccc3[n+]2Cc2ccccc2)cc1	?	0.37µM*	?	-98*	0%	·
CCO[C@@H]1OC(C(=O)NCc2nc3ccccc3[nH]2)=C[C@H](c2csc3ccccc23)[C@H]1CCCO	-15%	?	13µM*	-13	0%	-6%
COc1ccc(-c2nsc3c(N4CCCCC4C)ncnc23)cc1 (stereo unspecified)	?	-8%	-13%	-97*	-2%	·
CCOc1ccc(NC(=O)CN(C)S(=O)(=O)c2ccc3c(c2)CCC(=O)N3)cc1	-11%	?	?	-13	1%	11%
SMILES	HCV inh	Pf growth 48h	Pf growth 96h	HCMV inh	SARS PLpro yeast	Sm TGR block
CCNC(=S)N1CCc2cc(OC)c(OC)cc2C1COc1ccc(F)cc1 (stereo unspecified)	-8%	?	8.3µM*	-16	0%	-2%
Cc1ccc(O)c(C(=O)c2cnc3c(c2)c(C)nn3C)c1	-17%	?	8.3µM*	-17	-6%	-14%
COc1ccc(OC)c(C2Nc3c(Cl)ccc(C(=O)O)c3C3C=CCC32)c1 (stereo unspecified)	11%	-23%	i	-21	0%	1.6µM*
CCOC(=O)N1CCN(S(=O)(=O)N2CCCC(C(=O)NCc3cccc(OC)c3)C2)CC1 (stereo unspecified)	-10%	-18%	6.6µM*	-18	2%	-5%
Cc1cccc(N2CCN(C(=O)CCc3nc4ccccc4c(=O)[nH]3)CC2)c1C	-2%	·	·	48	3%	·
CCN(CC)c1ccc2c(O)cc(=O)oc2c1	11%	0%	74%	20	-5%	3%
CC(=O)Nc1cccc(S(=O)(=O)N2CCCCCC2)c1	-1%	1%	-10%	-100*	4%	6%
O=C(Nc1ccc2c(c1)OCO2)c1cc(C2CCCN(C(=O)CCc3ccccc3)C2)on1 (stereo unspecified)	·	·	·	-8	·	·
COc1ccc2ccc(OCC(=O)NCC3CCCO3)cc2c1 (stereo unspecified)	10%	-12%	-1%	0	4%	-10%
COc1ccccc1Cn1c(=S)[nH]c2ccc(Br)cc2c1=O	?	-14%	3%	-86*	-2%	0%
COc1cccc(NC(=O)C2CCN(S(=O)(=O)c3cccc4nonc34)CC2)c1	·	·	·	-12	·	5%
O=C1c2ccccc2C(=Cc2cccnc2)c2ccccc21	·	·	·	-27	·	·
Cc1ccc(S(=O)(=O)N2CCC(=O)N(C(COCc3cccc(C(F)(F)F)c3)Cc3ccccc3)CC2)cc1 (stereo unspecified)	10µM*	?	6.6µM*	1	-9%	-6%
Cc1nc(-c2cccc(NC(=O)c3ccc(-n4cccn4)cc3)c2)cs1	11µM*	-13%	15%	?	6%[6.58 µM]	0%
O=C(c1ccc(CS(=O)Cc2ccc(Cl)cc2)o1)N1CCN(c2ccccn2)CC1 (stereo unspecified)	-24%	-27%	10µM*	-30	1%	?
CC(=O)Nc1cccc(-c2cc(-c3c(Cl)cccc3Cl)no2)c1	?	?	-18%	-27	-20%	11%
Cc1ccccc1C(=O)/C=C1/SCC(=O)N1C	1%	14%	50%	-19	-2%	-3%
O=C(CCC(=O)N1CCOc2ccc(Cl)cc21)NCCCN1CCC(Cc2ccccc2)CC1	?	?	?	-75*	0%	-1%
COc1cccc(CNC(=O)c2c3c(nc4ccccc24)C(=O)N(C2CCCCC2)C3)c1	·	·	·	10	·	2%
O=C(Nc1cccc(C(F)(F)F)c1)c1ccc2sc([C@H]3C[C@H](O)[C@@H](CO)O3)nc2c1	·	·	·	-91*	·	·
